In PubChem BioAssay (EPA / NIEHS):
Activity calls are given as the source filed them. How the source made its calls: active means hit-call score of the fitted dose curve at least 0.9, where 1 is the maximum; inactive means score below 0.9.

What was measured:
[1] = ATG_E_Box_CIS: Attagene CIS-FACTORIAL HepG2 Assay for human Enhancer Box (E-box) (AID 2282936); details: HepG2 E-box cis-reporter transcription, actives raise or lower the signal
Summary of the method: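 Fluorescent reporter fragments separated by capillary electrophoresis gave the signal; mRNA came from HepG2 cells transfected with cis-element reporters and treated 24 h. Curves fitted bidirectionally relative to DMSO controls.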

[2] = ATG_M_61_CIS: Attagene CIS-FACTORIAL HepG2 Assay for M61 Transcription Factor (Internal Marker) (AID 2282937); details: HepG2 Attagene CIS-FACTORIAL M61 internal marker reporter; actives raise or lower the signal
Summary of the method: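 Background-control endpoint: HepG2 cells with cis-regulated reporter constructs, 24 h exposure, reporter mRNA detected via fluorescent primer extension and capillary electrophoresis; values from bidirectional fitting with DMSO baseline.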

[3] = ATG_EGR_CIS: Attagene CIS-FACTORIAL HepG2 Assay for human Early Growth Response 1 (EGR1) (AID 2282938); details: HepG2 Attagene CIS-FACTORIAL EGR reporter mRNA; actives raise or lower the signal
Summary of the method: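 Endpoint derived by bidirectional fitting versus DMSO vehicle. Method: cis-promoter reporter units transfected into HepG2, 24 h dosing, RNA isolation, RT-PCR with 6-FAM primer extension and HpaI digestion, then capillary electrophoresis fluorescence detection.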

[4] = ATG_M_19_CIS: Attagene CIS-FACTORIAL HepG2 Assay for M19 Transcription Factor (Internal Marker) (AID 2282939); details: HepG2 Attagene CIS-FACTORIAL M19 internal marker reporter; actives raise or lower the signal
Summary of the method: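 Signals come from fluorescence of labelled reporter-specific PCR fragments resolved by capillary electrophoresis, following 24 h treatment of HepG2 cells transfected with cis-promoter reporter units; activity was fitted in both directions relative to DMSO.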

[5] = ATG_ERE_CIS: Attagene CIS-FACTORIAL HepG2 Assay for Estrogen Response Element (ERE) (AID 2282940); details: HepG2 ERE cis-reporter, Attagene RNA transcript; actives raise or lower the signal
Summary of the method: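 Fluorescence of capillary-separated, FAM-labelled reporter cDNA fragments indicates reporter mRNA levels in HepG2 cells exposed to chemicals for 24 h. Transient transfection with cis-regulated units; data fitted in both directions against DMSO.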

[6] = ATG_Ets_CIS: Attagene CIS-FACTORIAL HepG2 Assay for human Erythroblast Transformation Specific (ETS) (AID 2282941); details: HepG2 ETS cis-reporter transcription, actives raise or lower the signal
Summary of the method: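 Multiplexed reporter transcript profiling: HepG2, 24 h treatment, total RNA to cDNA, PCR, 6-FAM labelling, HpaI cut, capillary electrophoresis. Gain- or loss-of-signal fitted against DMSO.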

[7] = biological target: Hepatocyte nuclear factor 3-beta (Homo sapiens) (UniProt Q9Y261); assay: ATG_FoxA2_CIS: Attagene CIS-FACTORIAL HepG2 Assay for human Forkhead box A2 (FOXA2) (AID 2282942); details: HepG2 cis-reporter transcription factor activity, 24 h; actives raise or lower the signal
Summary of the method: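 Measured: reporter mRNA induction or loss in HepG2 transiently carrying multiple cis-regulated reporter units, 24 h after dosing. Quantified by RT-PCR plus capillary electrophoresis, normalised to DMSO.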

[8] = ATG_FoxO_CIS: Attagene CIS-FACTORIAL HepG2 Assay for human Forkhead box O (FoxO) (AID 2282943); details: HepG2 Attagene cis-reporter, FoxO element, mRNA; actives raise or lower the signal
Summary of the method: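 Human hepatoma HepG2 cells carry transiently introduced reporter transcription units controlled by cis promoter elements. Chemical treatment lasted 24 h, and mRNA signal was compared with DMSO.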

[9] = ATG_GATA_CIS: Attagene CIS-FACTORIAL HepG2 Assay for human GATA Binding Protein (AID 2282944); details: HepG2 GATA cis-element reporter, Attagene multiplex mRNA; actives raise or lower the signal
Summary of the method: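 After transfecting HepG2 cells with multiple cis-regulated reporter units, chemicals are dosed for 24 h; isolated RNA undergoes RT-PCR and fluorescent labeling before capillary electrophoresis, with activity expressed against DMSO.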

[10] = ATG_GLI_CIS: Attagene CIS-FACTORIAL HepG2 Assay for human Zinc Finger Protein GLI1 (AID 2282945); details: HepG2, Attagene cis-factorial reporter mRNA, GLI element; actives raise or lower the signal
Summary of the method: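 Bidirectional curve fits relative to DMSO, using reporter mRNA levels from RT-PCR plus capillary electrophoresis. Cells were HepG2 transiently carrying cis-regulated reporter constructs, harvested 24 h after dosing.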

Measured: AC50

Sequence of Hepatocyte nuclear factor 3-beta (Homo sapiens) (Q9Y261 whole entry, looked up): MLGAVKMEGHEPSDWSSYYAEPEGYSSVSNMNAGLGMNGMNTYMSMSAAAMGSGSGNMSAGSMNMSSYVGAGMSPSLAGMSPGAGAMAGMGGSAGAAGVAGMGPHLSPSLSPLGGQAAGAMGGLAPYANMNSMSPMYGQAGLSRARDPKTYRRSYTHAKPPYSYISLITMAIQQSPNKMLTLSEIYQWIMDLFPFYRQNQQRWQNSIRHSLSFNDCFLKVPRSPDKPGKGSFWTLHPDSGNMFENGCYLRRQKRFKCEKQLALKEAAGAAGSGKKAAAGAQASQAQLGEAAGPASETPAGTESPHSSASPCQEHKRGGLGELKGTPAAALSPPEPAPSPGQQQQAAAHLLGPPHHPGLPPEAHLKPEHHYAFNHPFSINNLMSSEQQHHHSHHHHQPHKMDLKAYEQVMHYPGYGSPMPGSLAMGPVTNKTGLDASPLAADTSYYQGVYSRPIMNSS

O=C(O)CCSCCC(=O)O
inactive: [1] | [2] | [3] | [4] | [5] | [6] | [7] | [8] | [9]

Clc1cccc(Cl)n1
inactive: [1] | [2] | [3] | [4] | [5] | [6] | [7] | [8] | [9]

COC(=O)Cc1cccc2ccccc12
inactive: [1] | [2] | [3] | [4] | [5] | [6] | [7] | [8] | [9] | [10]

c1ccc2sc(SN(C3CCCCC3)C3CCCCC3)nc2c1
inactive: [1] | [2] | [3] | [4] | [5] | [6] | [7] | [8] | [9] | [10]

c1cc(C(c2ccc(OCC3CO3)cc2)c2ccc(OCC3CO3)cc2)ccc1OCC1CO1 (stereo not drawn)
inactive: [2] | [5] | [6]
active: [1] 100 µM | [3] 8.73 µM | [4] 175 µM | [7] 185 µM | [8] 167 µM | [9] 180 µM

OCCN1CCNCC1
inactive: [1] | [2] | [3] | [4] | [5] | [6] | [7] | [8] | [9] | [10]

CC(=O)O[C@H](CC(=O)[O-])C[N+](C)(C)C
inactive: [1] | [2] | [3] | [4] | [5] | [6] | [7] | [8] | [9] | [10]

Nc1cc(N)cc(C(=O)O)c1
inactive: [1] | [2] | [3] | [4] | [5] | [6] | [7] | [8] | [9] | [10]

O=C(O)c1cccc(C(F)(F)F)c1
inactive: [1] | [2] | [3] | [4] | [5] | [6] | [7] | [8] | [9] | [10]

C=CC(C)(C)O
inactive: [1] | [2] | [3] | [4] | [5] | [6] | [7] | [8] | [9] | [10]

CSc1nnc(C(C)(C)C)c(=O)[nH]1
inactive: [1] | [2] | [3] | [4] | [5] | [6] | [7] | [8] | [9] | [10]

O=C(O)C[C@H](O)C[C@H](O)/C=C/c1c(C2CC2)nc2ccccc2c1-c1ccc(F)cc1
inactive: [1] | [2] | [3] | [4] | [6] | [7] | [8] | [9] | [10]
active: [5] 11.6 µM

COc1ccnc(CS(=O)c2nc3cc(OC(F)F)ccc3[nH]2)c1OC (stereo not drawn)
inactive: [1] | [2] | [3] | [4] | [5] | [6] | [7] | [8] | [9] | [10]

O=C1OC2(c3cc(Br)c(O)c(Br)c3Oc3c2cc(Br)c(O)c3Br)c2c(Cl)c(Cl)c(Cl)c(Cl)c21
inactive: [1] | [2] | [4] | [6] | [7] | [8] | [9] | [10]
active: [3] 35 µM | [5] 18.2 µM

CC(C)(C)c1n[nH]c(=S)n(N)c1=O
inactive: [1] | [2] | [3] | [4] | [5] | [6] | [7] | [8] | [9] | [10]

CN1[C@@H]2CC(OC(=O)[C@H](CO)c3ccccc3)C[C@H]1[C@@H]1O[C@@H]12 (stereo partly drawn)
inactive: [1] | [2] | [3] | [4] | [5] | [6] | [7] | [8] | [9] | [10]

CC1COc2ccccc2N1C(=O)C(Cl)Cl (stereo not drawn)
active: [3] 41.1 µM | [8] 21 µM
inactive: [1] | [2] | [4] | [5] | [6] | [7] | [9]

CN(CCOc1ccc(CC2SC(=O)NC2=O)cc1)c1ccccn1 (stereo not drawn)
active: [5] 0.0823 µM
inactive: [1] | [2] | [3] | [4] | [6] | [7] | [8] | [9] | [10]

c1ccc(CCCc2ccccn2)cc1
inactive: [1] | [2] | [3] | [4] | [5] | [6] | [7] | [8] | [9] | [10]

CCC(C)(O)CCC=C(C)C (stereo not drawn)
inactive: [1] | [2] | [3] | [4] | [5] | [6] | [7] | [8] | [9] | [10]

NCCOCCO
inactive: [1] | [2] | [3] | [4] | [5] | [6] | [7] | [8] | [9] | [10]

Cc1ccc(C=O)cc1
inactive: [1] | [2] | [3] | [4] | [5] | [6] | [7] | [8] | [9] | [10]

COc1ccc(Nc2ccccc2)c(C)c1
active: [5] 19.6 µM
inactive: [1] | [2] | [3] | [4] | [6] | [7] | [8] | [9]

OCC(CO)(CO)COCC(CO)(CO)CO
inactive: [1] | [2] | [3] | [4] | [5] | [6] | [7] | [8] | [9] | [10]

CC1=CCC2C(C1)C2(C)C (stereo not drawn)
inactive: [1] | [2] | [3] | [4] | [6] | [7] | [8] | [9] | [10]
active: [5] 82 µM

CCCC(C)C=O (stereo not drawn)
inactive: [1] | [2] | [3] | [4] | [5] | [6] | [7] | [8] | [9] | [10]

Nc1cc(Cl)c(O)c(Cl)c1
active: [3] 136 µM | [8] 135 µM | [10] 157 µM
inactive: [1] | [2] | [4] | [5] | [6] | [7] | [9]

O=P(c1ccccc1)(c1ccccc1)c1ccccc1
inactive: [1] | [2] | [3] | [4] | [5] | [6] | [7] | [8] | [9] | [10]

CC(=O)/C=C/C1=C(C)CCCC1(C)C
inactive: [1] | [2] | [3] | [4] | [5] | [6] | [7] | [8] | [9] | [10]

O=S(=O)(O)c1ccc(O)c2ncccc12
inactive: [1] | [2] | [3] | [4] | [5] | [6] | [7] | [8]

CC(C)(Oc1ccc(CCNC(=O)c2ccc(Cl)cc2)cc1)C(=O)O
inactive: [1] | [2] | [3] | [4] | [5] | [6] | [7] | [8] | [9]

CCCCCCCCCC=O
inactive: [1] | [2] | [3] | [4] | [5] | [6] | [7] | [8] | [9] | [10]

CC(c1cc2ccccc2s1)N(O)C(N)=O (stereo not drawn)
inactive: [1] | [2] | [3] | [4] | [5] | [6] | [7] | [8] | [9] | [10]

O=[N+]([O-])c1ccc(C=Cc2ccc([N+](=O)[O-])cc2S(=O)(=O)O)c(S(=O)(=O)O)c1
inactive: [1] | [2] | [3] | [4] | [6] | [7] | [8] | [9] | [10]
active: [5] 62.3 µM

OCCCCCO
inactive: [1] | [2] | [3] | [4] | [5] | [6] | [7] | [8] | [9] | [10]

C=CC(C)(CCC=C(C)C)OC=O (stereo not drawn)
inactive: [1] | [2] | [3] | [4] | [5] | [6] | [7] | [8] | [9] | [10]

CC(=O)C=CC1=C(C)CCCC1(C)C
inactive: [1] | [2] | [3] | [4] | [5] | [6] | [7] | [8] | [9] | [10]

C=CC(=O)OCC(O)COc1ccccc1 (stereo not drawn)
inactive: [2] | [4] | [5] | [6] | [7] | [9]
active: [1] 38.8 µM | [3] 64.3 µM | [8] 25.2 µM

C[Si](O[Si](C)(C)C)O[Si](C)(C)C
inactive: [1] | [2] | [3] | [4] | [6] | [7] | [8] | [9]

CC1(CO)CN(c2ccccc2)NC1=O (stereo not drawn)
inactive: [1] | [2] | [3] | [4] | [6] | [7] | [8] | [9] | [10]

O=C(O)c1cccc([N+](=O)[O-])c1
inactive: [1] | [2] | [3] | [4] | [6] | [7] | [8] | [9] | [10]

C[C@]12CC[C@H]3[C@@H](CCC4=CC(=O)CC[C@@]43C)[C@@H]1CC[C@@H]2C(=O)CO
inactive: [1] | [2] | [4] | [6] | [7] | [8] | [9]
active: [3] 55.9 µM

CC(O)C(C)O (stereo not drawn)
inactive: [1] | [2] | [3] | [4] | [6] | [7] | [8] | [9]

Cc1cc(C2(c3cc(C)c(O)cc3C)OS(=O)(=O)c3ccccc32)c(C)cc1O
inactive: [1] | [2] | [3] | [4] | [6] | [7] | [8] | [10]
active: [5] 2.74 µM

BrC1CCC(Br)C(Br)CCC(Br)C(Br)CCC1Br (stereo not drawn)
inactive: [1] | [2] | [4] | [7]
active: [3] 35.9 µM | [6] 143 µM | [8] 87 µM | [9] 66.3 µM

O=C[C@@H](O)[C@H](O)[C@H](O)CO
inactive: [1] | [2] | [3] | [4] | [6] | [7] | [8] | [9]
